Tests used:
Assay in all cases: log2 ratio of Biotin-Ahx-Ub-VS probe labelling (fragment/DMSO); higher = less target engagement (more negative = stronger competition), active = hit call of the paper (q ≤ 0.05, log2 ratio ≤ -1)
Details in all cases: compound concentration: 200 uM; treatment time: 3 h
ALG13 = target: T1, ALG13 (UniProt Q9NP73)
T1 sequence (whole entry): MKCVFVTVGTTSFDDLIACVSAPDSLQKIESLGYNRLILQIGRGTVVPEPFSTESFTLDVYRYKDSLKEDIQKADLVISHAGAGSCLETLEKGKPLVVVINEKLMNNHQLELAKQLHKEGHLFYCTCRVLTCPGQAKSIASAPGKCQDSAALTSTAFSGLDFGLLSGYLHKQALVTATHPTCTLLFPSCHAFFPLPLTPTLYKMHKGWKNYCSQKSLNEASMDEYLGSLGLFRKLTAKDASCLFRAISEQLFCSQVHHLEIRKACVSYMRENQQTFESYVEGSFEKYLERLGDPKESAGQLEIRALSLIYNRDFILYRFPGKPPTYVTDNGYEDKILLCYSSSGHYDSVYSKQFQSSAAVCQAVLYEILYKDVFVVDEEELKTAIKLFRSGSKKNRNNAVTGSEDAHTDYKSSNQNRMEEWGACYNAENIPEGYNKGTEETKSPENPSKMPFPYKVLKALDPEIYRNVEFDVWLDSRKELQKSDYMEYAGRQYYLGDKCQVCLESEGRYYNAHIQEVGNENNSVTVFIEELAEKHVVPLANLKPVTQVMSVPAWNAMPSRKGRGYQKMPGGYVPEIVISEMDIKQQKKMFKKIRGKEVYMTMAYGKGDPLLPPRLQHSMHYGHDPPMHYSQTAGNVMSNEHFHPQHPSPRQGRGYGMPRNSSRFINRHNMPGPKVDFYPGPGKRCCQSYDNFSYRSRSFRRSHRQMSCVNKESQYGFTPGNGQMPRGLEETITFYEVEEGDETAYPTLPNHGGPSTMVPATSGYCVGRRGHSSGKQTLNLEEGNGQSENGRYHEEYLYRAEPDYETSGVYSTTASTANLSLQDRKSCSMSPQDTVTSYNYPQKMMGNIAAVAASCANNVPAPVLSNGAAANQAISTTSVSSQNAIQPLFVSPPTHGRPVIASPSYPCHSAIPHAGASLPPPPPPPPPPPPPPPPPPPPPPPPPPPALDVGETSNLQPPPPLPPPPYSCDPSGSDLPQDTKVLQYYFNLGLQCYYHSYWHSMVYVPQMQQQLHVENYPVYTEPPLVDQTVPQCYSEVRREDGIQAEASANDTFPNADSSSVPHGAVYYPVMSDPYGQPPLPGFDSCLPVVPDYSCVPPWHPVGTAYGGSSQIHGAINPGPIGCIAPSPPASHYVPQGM
In short: (§1)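 Lysate from HEK293T cells, 495 µg per sample in Tris/CHAPS/IGEPAL buffer with protease inhibitors, was treated for 3 h in triplicate with fragment at 200 µM or vehicle. Biotin-Ahx-Ub-VS was next added at 0.5 µM final for 1 h. The labelled DUBs were enriched with NeutrAvidin, digested with LysC and trypsin, and run by diaPASEF LC-MS/MS, with values given as average log2 fragment/vehicle ratios by unpaired t-test on global-median-normalised Spectronaut quantities of proteins with ≥2 unique peptides.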

ATXN3 = ATXN3 (UniProt P54252)
Chain of ATXN3 (P54252 whole entry): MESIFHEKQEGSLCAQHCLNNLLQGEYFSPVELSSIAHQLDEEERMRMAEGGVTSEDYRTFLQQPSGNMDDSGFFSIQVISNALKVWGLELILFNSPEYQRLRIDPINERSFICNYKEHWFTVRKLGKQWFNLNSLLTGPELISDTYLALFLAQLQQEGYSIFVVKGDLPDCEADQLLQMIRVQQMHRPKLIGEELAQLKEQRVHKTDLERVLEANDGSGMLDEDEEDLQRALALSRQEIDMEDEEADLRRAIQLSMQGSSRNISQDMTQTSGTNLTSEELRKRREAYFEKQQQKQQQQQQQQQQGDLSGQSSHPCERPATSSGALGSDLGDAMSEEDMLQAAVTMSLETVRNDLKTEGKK
In short: as §1

BAP1 = target: T2, BAP1 (UniProt Q92560)
T2 sequence (whole entry): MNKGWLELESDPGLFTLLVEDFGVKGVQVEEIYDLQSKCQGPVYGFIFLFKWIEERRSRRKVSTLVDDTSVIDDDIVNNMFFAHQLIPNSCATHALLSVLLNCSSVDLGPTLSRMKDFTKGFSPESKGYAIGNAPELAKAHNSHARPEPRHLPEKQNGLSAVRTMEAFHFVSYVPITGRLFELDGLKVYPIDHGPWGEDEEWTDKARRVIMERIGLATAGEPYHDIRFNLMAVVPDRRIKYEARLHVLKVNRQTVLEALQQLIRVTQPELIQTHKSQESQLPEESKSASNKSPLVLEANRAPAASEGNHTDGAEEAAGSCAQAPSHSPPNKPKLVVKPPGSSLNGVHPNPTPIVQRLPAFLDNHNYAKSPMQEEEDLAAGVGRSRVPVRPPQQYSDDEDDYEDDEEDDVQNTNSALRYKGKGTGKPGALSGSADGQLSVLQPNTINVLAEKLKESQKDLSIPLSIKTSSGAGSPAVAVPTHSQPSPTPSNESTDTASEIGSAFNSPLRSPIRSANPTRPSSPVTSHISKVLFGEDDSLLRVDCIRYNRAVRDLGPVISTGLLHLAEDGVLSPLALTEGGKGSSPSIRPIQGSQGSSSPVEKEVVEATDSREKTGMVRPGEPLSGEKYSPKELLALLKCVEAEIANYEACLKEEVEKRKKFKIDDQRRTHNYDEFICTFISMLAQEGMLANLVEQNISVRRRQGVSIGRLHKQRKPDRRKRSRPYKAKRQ
In short: as §1

EIF3F = EIF3F (UniProt O00303)
Chain of EIF3F (O00303 whole entry): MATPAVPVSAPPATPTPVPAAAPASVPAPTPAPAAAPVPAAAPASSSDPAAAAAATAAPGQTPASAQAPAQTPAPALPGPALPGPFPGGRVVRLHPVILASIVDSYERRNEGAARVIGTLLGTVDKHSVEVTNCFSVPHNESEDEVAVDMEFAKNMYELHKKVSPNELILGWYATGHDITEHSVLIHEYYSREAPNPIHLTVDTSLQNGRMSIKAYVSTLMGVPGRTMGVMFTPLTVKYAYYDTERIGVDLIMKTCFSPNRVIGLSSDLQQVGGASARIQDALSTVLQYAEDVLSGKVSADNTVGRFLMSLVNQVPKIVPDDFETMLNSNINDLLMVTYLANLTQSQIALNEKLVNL
In short: as §1

EIF3H = EIF3H (UniProt O15372)
Chain of EIF3H (O15372 whole entry): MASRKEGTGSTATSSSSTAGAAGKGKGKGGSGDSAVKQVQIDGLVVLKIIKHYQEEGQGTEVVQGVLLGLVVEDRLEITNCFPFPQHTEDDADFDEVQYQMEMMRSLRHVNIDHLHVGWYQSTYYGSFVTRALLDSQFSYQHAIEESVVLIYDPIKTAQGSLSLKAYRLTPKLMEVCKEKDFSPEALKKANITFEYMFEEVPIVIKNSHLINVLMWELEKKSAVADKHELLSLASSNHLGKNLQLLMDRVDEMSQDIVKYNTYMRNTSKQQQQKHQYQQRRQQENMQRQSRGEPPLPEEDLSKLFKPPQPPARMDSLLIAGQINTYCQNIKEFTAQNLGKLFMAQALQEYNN
In short: as §1

FAM105A = target: T3, FAM105A (UniProt Q9NUU6)
T3 sequence (whole entry): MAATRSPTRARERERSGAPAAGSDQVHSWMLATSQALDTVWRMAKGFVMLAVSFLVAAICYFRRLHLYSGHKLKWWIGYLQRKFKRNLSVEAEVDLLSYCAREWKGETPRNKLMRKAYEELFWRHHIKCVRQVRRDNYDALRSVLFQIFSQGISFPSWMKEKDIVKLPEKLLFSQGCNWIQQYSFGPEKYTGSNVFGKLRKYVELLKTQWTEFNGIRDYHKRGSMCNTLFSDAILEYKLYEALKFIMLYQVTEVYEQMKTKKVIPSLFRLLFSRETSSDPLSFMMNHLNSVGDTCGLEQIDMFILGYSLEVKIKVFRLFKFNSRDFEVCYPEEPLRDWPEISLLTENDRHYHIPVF
In short: as §1

OTUB1 = OTUB1 (UniProt Q96FW1)
Chain of OTUB1 (Q96FW1 whole entry): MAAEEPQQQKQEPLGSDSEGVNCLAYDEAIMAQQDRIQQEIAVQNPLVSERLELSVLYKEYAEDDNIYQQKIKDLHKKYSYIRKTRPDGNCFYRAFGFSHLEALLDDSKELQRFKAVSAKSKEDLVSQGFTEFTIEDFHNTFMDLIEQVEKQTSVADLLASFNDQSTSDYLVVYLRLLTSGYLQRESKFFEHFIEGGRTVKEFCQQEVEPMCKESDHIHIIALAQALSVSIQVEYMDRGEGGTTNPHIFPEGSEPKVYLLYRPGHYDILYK
In short: as §1

OTUD4 = target: T4, OTUD4 (UniProt Q01804)
T4 sequence (whole entry): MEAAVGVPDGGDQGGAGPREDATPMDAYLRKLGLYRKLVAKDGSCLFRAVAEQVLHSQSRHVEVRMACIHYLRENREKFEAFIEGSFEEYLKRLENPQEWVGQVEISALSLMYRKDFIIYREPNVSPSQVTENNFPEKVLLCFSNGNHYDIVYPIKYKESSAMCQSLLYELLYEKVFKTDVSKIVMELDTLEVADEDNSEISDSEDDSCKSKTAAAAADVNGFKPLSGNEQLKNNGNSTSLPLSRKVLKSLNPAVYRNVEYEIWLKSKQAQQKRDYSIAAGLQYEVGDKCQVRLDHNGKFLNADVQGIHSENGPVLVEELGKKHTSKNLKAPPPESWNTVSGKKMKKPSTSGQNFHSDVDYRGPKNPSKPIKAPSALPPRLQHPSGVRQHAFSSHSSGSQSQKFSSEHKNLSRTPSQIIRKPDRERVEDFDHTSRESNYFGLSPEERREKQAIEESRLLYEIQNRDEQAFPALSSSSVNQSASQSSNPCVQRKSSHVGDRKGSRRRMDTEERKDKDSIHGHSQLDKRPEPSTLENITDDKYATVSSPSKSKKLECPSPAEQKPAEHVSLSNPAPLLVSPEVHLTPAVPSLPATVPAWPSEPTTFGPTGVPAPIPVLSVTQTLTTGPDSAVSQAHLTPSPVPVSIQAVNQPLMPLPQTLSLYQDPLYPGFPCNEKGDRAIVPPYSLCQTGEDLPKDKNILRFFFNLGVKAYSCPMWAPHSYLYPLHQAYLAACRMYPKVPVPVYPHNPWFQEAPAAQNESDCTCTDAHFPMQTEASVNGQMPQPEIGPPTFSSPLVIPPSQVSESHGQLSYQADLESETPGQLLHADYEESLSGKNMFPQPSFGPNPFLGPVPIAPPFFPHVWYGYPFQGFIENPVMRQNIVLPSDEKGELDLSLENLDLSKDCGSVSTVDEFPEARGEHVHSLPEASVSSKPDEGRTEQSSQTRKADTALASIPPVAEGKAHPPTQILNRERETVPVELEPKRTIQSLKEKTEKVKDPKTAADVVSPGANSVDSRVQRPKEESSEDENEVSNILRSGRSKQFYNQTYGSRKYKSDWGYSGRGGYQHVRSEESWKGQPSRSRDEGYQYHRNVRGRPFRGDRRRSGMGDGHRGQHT
In short: as §1

OTUD5 = target: T5, OTUD5 (UniProt Q96G74)
T5 sequence (whole entry): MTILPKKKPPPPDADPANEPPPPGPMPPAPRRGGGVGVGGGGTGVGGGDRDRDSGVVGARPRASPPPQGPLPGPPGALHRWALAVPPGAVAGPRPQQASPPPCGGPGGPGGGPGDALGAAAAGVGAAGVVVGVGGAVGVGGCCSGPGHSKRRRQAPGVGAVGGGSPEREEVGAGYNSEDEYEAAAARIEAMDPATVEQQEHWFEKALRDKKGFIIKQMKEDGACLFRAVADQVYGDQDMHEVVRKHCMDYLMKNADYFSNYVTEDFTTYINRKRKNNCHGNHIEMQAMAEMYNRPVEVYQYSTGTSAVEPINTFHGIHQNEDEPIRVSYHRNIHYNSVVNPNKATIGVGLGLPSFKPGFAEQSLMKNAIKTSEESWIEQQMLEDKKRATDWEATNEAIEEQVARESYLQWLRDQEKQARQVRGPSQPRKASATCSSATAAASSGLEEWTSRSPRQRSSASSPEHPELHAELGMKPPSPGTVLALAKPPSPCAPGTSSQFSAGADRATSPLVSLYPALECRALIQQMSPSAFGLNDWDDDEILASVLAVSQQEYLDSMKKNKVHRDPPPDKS
In short: as §1

Measured: log2 ratio of Biotin-Ahx-Ub-VS probe labelling

O=C(CCl)N1CCC(c2ccn[nH]2)C1 (centres undefined)
inactive: ALG13 -0.443 | ATXN3 -0.622 | BAP1 -0.721 | EIF3F -0.232 | EIF3H 0.0161 | FAM105A -0.198 | OTUB1 -0.156 | OTUD4 -0.303 | OTUD5 -0.376

— the supplement of paper PMC11732987, “Enantioselective OTUD7B fragment discovery through chemoproteomics screening and high-throughput optimisation” (Communications Chemistry, 2025)
